UGM FP inh – Mtb UDP-galactopyranose mutase inhibition | purified UGM, fluorescence polarization probe displacement | inhibition, % at 10 µM | hit rate 0.06% among 320,000; in the data active = inhibition above about 10%, passing the limit was not always enough
Target sequence (P9WIQ1 whole entry, looked up): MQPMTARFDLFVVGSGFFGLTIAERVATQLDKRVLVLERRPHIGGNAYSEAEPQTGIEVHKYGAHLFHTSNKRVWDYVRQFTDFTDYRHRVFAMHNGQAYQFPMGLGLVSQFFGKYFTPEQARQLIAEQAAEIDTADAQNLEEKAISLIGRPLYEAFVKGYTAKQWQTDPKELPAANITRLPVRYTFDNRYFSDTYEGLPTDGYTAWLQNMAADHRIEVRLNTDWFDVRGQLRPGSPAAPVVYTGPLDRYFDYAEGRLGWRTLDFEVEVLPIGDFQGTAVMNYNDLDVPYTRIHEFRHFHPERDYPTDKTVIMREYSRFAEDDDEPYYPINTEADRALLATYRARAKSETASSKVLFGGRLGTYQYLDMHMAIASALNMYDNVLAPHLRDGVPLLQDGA
Rv3671c inh – Rv3671c (M. tuberculosis) protease inhibition. P9WHR9. inhibition, % at 5.96 µM. hit rate 0.048% among 320,000. AID 2606; in the data active = inhibition above about 38%;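 note: extracellular domain of Rv3671c used as enzyme; 0% = enzyme with DMSO and 100% = no enzyme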
PrPC TRFRET – cell surface PrPC inhibition, primary TR-FRET screen. TR-FRET read-out. inhibition, % at 13.8 µM. hit rate 0.43% among 370,000; in the data active = inhibition above about 24%; note: 0% = median of the test wells and 100% = reference compound wells
PrP UTR inh – inhibition of PrP 5' UTR reporter expression. cell-based PrP 5' UTR mRNA reporter, plate reader. inhibition, % (test concentration not listed). hit rate 0.35% among 340,000. AID 488862; in the data active = inhibition above about 52%; note: 0 = median of the neutral control wells
FadD28 binding – blocks FadD28 binding to the bisubstrate probe | fluorescence polarization | inhibition, % at 12.5 µM | hit rate 0.22% among 360,000 | AID 588549; in the data active = inhibition above about 8.5%, passing the limit was not always enough
SSB-PriA inh – blocks PriA binding to SSB C-terminal tail; AlphaScreen SSBct-PriA binding, biotinylated peptide; inhibition, % at 33 µM; hit rate 0.6% among 430,000; AID 1272365; in the data active = inhibition mostly above about 37%, no sharp cut-off; inactive = mostly below about 20%;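 note: plate controls were negative control peptide for no effect and reference peptide for full effect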
* = called active by the depositor; . = no result shown; + = active, no number. Only some compounds are listed: those with a hit (about 1.2% of all), similar ones and a draw of the others.

SMILES	UGM FP inh	Rv3671c inh	PrPC TRFRET	PrP UTR inh	FadD28 binding	SSB-PriA inh
Cc1ccccc1COC(=O)c1cc([N+](=O)[O-])ccc1N1CCOCC1	1	5	-5	-6	-1	-3
COc1ccc(OC)c(-c2cc(C3CCN(c4ncccc4[N+](=O)[O-])CC3)[nH]n2)c1	1	-6	3	-4	0	65*
CC(C)OCCCN1CC2=C(C1=O)[C@@H](c1ccccc1F)NC(=O)N2	.	.	.	.	.	-8
Cn1nnnc1SCSc1nnnn1C	1	1	-4	-6	0	-7
COC(CNC(=O)c1cccnc1)OC	-1	10	3	-25	-1	-6
Clc1ccc(-c2noc(-c3ccc(CSc4ccccc4)o3)n2)cc1	.	.	.	.	.	81*
COc1ccc(C)cc1Nc1n[n+](-c2ccccc2)c(-c2ccc(NC(C)=O)cc2)s1	-3	-4	-1	-11	0	47*
O=P1(c2ccccc2)Nc2ccccc2N1c1ccccc1 (centres undefined)	.	.	-7	-22	-3	57*
COC(=O)c1ccc(C(=O)Nc2nnc(-c3ccc4c(c3)CCCC4)o2)cc1	.	.	.	.	.	38*
COc1ccc(-c2oc(=O)c3cc(OC)c(OC)cc3c2/C=C/c2ccc(OC(C)=O)cc2)cc1	-1	-9	0	2	0	-34
O=C(c1ccc2nc(-c3ccco3)c(-c3ccco3)nc2c1)N1CCN(c2ccccc2)CC1	.	4	-24	-16	-3	13
COc1ccc(NC(=S)NN=C2CC(C)(C)Oc3ccc(O)cc32)cc1	.	.	.	.	.	47*
O=C(Nc1ncn[nH]1)c1ncc(-c2ccc(Cl)cc2)o1	.	.	.	.	.	69*
CCCCCCCCCCCCCCCCn1cc[n+](CC(C)=O)c1	.	.	.	-3	36*	-19
CC(=NNc1nc2ccc(Cl)cc2o1)c1ccccc1	.	.	.	.	.	0
c1cc2c(cc1CNc1nc(N3CCOCC3)nc(N3CCOCC3)n1)OCO2	.	.	.	.	.	0
CCSc1nnc(NC(=O)CN2C(=O)N(C)C3(CCCCC3)C2=O)s1	.	.	0	-10	0	-5
O=S(c1ccccc1O)S(=O)c1ccccc1O (centres undefined)	.	.	4	-21	28*	4
O=C(NCCN1CCOCC1)c1ccc(Cl)c(S(=O)(=O)N2CCCC2)c1	-4	-13	4	-20	-2	39*
CC1CC(=O)c2c(cc3c(-c4c(O)cc(O)c5c(O)c6c(cc45)OC(C)CC6=O)c(O)cc(O)c3c2O)O1 (centres undefined)	5	35	.	-28	13*	-4
CN1CCN(c2cc(N3CCN(C(=O)c4ccco4)CC3)c3c4c(onc24)-c2ccccc2C3=O)CC1	0	3	.	-36	1	77*
CCOC(=O)c1c(-c2ccc(C)c(C)c2)csc1NC(=O)c1sc2nc(-c3ccccc3)cc(-c3ccc(OC)cc3)c2c1N	.	.	.	.	.	-5
N#Cc1c(Cl)cccc1N1CCSCC1	.	.	-5	.	-2	.
Cc1ccc2[nH]c(-c3cccc(F)c3)cc(=O)c2c1	-2	-10	1	60*	-1	2
O=C(N/N=C/c1cccc2cccnc12)c1ccccc1Br	.	.	.	.	.	+
SMILES	UGM FP inh	Rv3671c inh	PrPC TRFRET	PrP UTR inh	FadD28 binding	SSB-PriA inh
O=C(O)c1cc(N/N=C/c2ccc(OCc3ccccc3)cc2)ccc1Cl	1	4	9	-55	3	.
CCC(CO)Oc1cc(NCc2ccc(C)c(C)c2)c2ncn(C(C)C)c2c1 (centres undefined)	-2	-5	2	-13	-1	36
CC1(OC(=O)c2ccco2)C(=O)C=C2C=C(C3CC3)OC=C2C1=O (centres undefined)	0	6	-3	-9	7	8
Cc1cc(C)c(S(=O)(=O)N2CCN(C(=O)c3c(C)nn(-c4ccccc4)c3Cl)CC2)c(C)c1	.	.	5	2	-1	44*
CN(C)c1ccc(N=Nc2ccccc2Br)cc1	-1	3	1	1	-3	57*
O=S(=O)(Cc1ccco1)C1CCN(S(=O)(=O)c2ccccc2F)CC1	.	.	.	.	.	83*
Cc1cc(C)c2sc(N(CCCN(C)C)C(=O)c3ccc(S(=O)(=O)N(C)Cc4ccccc4)cc3)nc2c1	0	-4	-11	8	-7	49*
COc1cccc(CSc2nc(CC(=O)Nc3ccc(C(C)C)cc3)cc(=O)[nH]2)c1	.	.	.	.	.	-3
O=C(Nc1nc(-c2ccccn2)cs1)c1ccccc1	.	.	.	.	.	101*
COc1cccc2c(=O)n(CC(=O)Nc3cccc(F)c3)ccc12	-4	3	-5	-16	-4	-14
CC1=CC(C)(C)Nc2ccc(OC(=O)C(C)N3C(=O)c4ccccc4C3=O)cc21 (centres undefined)	1	-3	-7	-12	-3	43*
OCCCn1c(-c2ccccc2)csc1=Nc1ccccc1	0	2	6	-12	0	42*
CC1(C)NC(=O)N(CC(=O)Nc2nc(-c3ccccn3)cs2)C1=O	.	.	.	.	.	106*
c1ccc2c(c1)[IH]c1ccccc1-2	.	.	35*	-11	-2	1
O=C(Nc1ccc(OCC(=O)N2CCOCC2)cc1)c1ccccc1F	0	1	5	-28	-3	-9
Cc1cccc(NC(=O)COC(=O)c2cccc(S(=O)(=O)N3CCCCCC3)c2)c1	-2	-61	-5	-2	10*	0
CCn1cc2c(n1)c(=O)n(Cc1ccccc1)c(=O)n2CC(=O)NCc1cccc(OC)c1OC	.	.	.	.	.	6
O=c1cc2c(nn1Cc1ccc(Cl)cc1)-c1ccccc1CC2	0	-10	7	-1	-1	-21
CC1(c2ccccc2)NC(=O)N(CC(=O)NNC(=O)c2ccccc2)C1=O (centres undefined)	-1	-9	0	-19	-18	-15
COc1ccc(-c2noc(-c3ccccc3F)n2)cc1	4	2	-4	-93	0	104*
COc1cc2nc(N(CCCN(C)C)C(=O)c3ccc(S(=O)(=O)N4CCc5ccccc5C4)cc3)sc2cc1OC	1	3	-9	-27	-5	18
CN(C)c1ccc(Nc2nc(-c3cccnc3)cs2)cc1	-2	11	-2	-79	0	41
COc1cc(OC)cc(C(=O)NNC(=O)c2ccccn2)c1	-1	-10	25*	-67	-2	-1
COc1cccc(CN(C)CC(=O)Nc2cc(S(=O)(=O)N3CCCC3)ccc2Cl)c1OC	.	.	0	-16	0	42*
CCCC1=NN2C(=N)/C(=C\c3ccc(SCc4ccco4)o3)C(=O)N=C2S1	-2	-41	.	-24	14*	-10
O=C(Nc1ccc2c(c1)N(C(=O)c1cccs1)CC2)c1ccc(F)cc1	.	.	.	.	.	-1
O=C(C1CC1)N1CCC(Cn2cnc3ccccc32)CC1	.	.	.	.	.	-4
CCOC(=O)c1c(C)nc2ccc(Cl)cc2c1-c1ccccc1	2	10	6	-15	-6	-72
CCCCCCc1ccc(O)c2ncccc12	.	.	.	.	.	60
